Measurements published in PubChem BioAssay (EPA / NIEHS).
Inconclusive results are not listed. More than one record can exist for a structure, and the calls need not agree. Calls of active or inactive are those of the source. The calls were made as follows, unless noted: active = hit-call score of the fitted dose curve at least 0.9, where 1 is the maximum; inconclusive = response in the unintended direction; inactive = score below 0.9.

Experiments:
[1] = ATG_ERE_CIS: Attagene CIS-FACTORIAL HepG2 Assay for Estrogen Response Element (ERE) (AID 2282940; active = hit-call score of the fitted dose curve at least 0.9, where 1 is the maximum; inactive = score below 0.9); settings: HepG2 ERE cis-reporter, Attagene RNA transcript; actives raise or lower the signal
Method in brief: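 Fluorescence of capillary-separated, FAM-labelled reporter cDNA fragments indicates reporter mRNA levels in HepG2 cells exposed to chemicals for 24 h. Transient transfection with cis-regulated units; data fitted in both directions against DMSO.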

[2] = molecular target: human RAR-related Orphan Receptor gamma (RORg), RORC (gene 6097) (UniProt P51449); experiment: ATG_RORg_TRANS: Attagene TRANS-FACTORIAL HepG2 Assay for human RAR-related Orphan Receptor gamma (RORg) (AID 2283011);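 as to AC50: potency for induction of reporter transcripts above DMSO so activators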
Method in brief: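 First, HepG2 liver cells were transfected with GAL4-UAS-driven reporter constructs and the RORg-Gal4 fusion. Next, they were treated with chemical for 24 h. Finally, reporter mRNA was quantified by RT-PCR and capillary electrophoresis, with upward activity fitted against DMSO.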

[3] = molecular target: Estrogen receptor beta (Homo sapiens) (UniProt Q92731); experiment: OT_ER_ERbERb_1440: Odyssey Thera (OT) 24-hour HEK293T Protein-Complementation Assay for Estrogen Receptor-beta/-beta Homodimer (AID 2283380);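 also: fluorescence gain from ER beta LBD homodimer complementation read by laser scanning cytometry; scored as signal increase over DMSO baseline for both agonists and antagonists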
Method in brief: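 Fluorescence increase, nuclear for agonists or whole-cell for antagonists, relative to DMSO vehicle, quantified by laser scanning cytometer after fixation and Draq5 staining. Readout from 24 h treatment of HEK293T cells carrying complementation-paired ER beta LBD (aa 310-547).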

[4] = molecular target: Peroxisome proliferator-activated receptor gamma (Homo sapiens) (UniProt P37231); experiment: OT_PPARg_PPARgSRC1_1440: Odyssey Thera (OT) 24-hour Protein-Complementation Assay for Peroxisome Proliferator-activated Receptor Gamma/ SRC-1 Co-activator (AID 2283388);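 also: nuclear to cytoplasmic ratio of reconstituted Venus YFP fluorescence in fixed imaged cells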
Method in brief: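 Protein-fragment complementation between PPARg and coactivator SRC-1 was measured by fluorescence imaging in transiently transfected HEK293T cells after 24 h treatment. Signal was quantified as N/C ratio in the 488 nm channel, with DMSO as negative control.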

[5] = ACEA_AR_agonist_AUC_viability: ACEA Biosciences xCELLigence Real-Time Cell Analysis on Androgen Receptor Agonism for Viability (AID 2283775);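 as to AC50: viability read 80 hours after compound addition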
Method in brief: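 Real-time impedance tracking of 22Rv1 growth, readings every 5 min for 5 h then hourly; area-under-curve viability endpoint at 80 hours, relative to DMSO. Compounds at eight concentrations, 1:4 steps, top 100 uM, n = 2.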

[6] = ACEA_AR_antagonist_AUC_viability: ACEA Biosciences xCELLigence Real-Time Cell Analysis on Androgen Receptor Antagonism for Viability (AID 2283776);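 also: 22Rv1 human prostate cancer cells growing on impedance electrode plates; hits lower the growth signal relative to DMSO meaning cytotoxicity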
Method in brief: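 Impedance read-out (RT-CES): area under growth curve at 80 h post-dose, loss of signal scored vs DMSO baseline. 22Rv1 cells; 8-pt 1:4 series, top 100 uM final, ≤0.5% DMSO; biological duplicate.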

[7] = molecular target: Bile acid receptor (Homo sapiens) (UniProt Q96RI1); experiment: ATG_FXR_TRANS: Attagene TRANS-FACTORIAL HepG2 Assay for Farnesoid X Receptor (FXR) (AID 2282979); settings: HepG2 Attagene TRANS FXR-GAL4 reporter transcription;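 also: hits raise reporter mRNA above DMSO so AC50 marks FXR activation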
Method in brief: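 Transient transfection of HepG2 with multiplexed GAL4-UAS reporter units; exogenous FXR-GAL4 chimera. Dose 24 h → TriZol RNA → oligo(dT) RT → PCR, 6-FAM primer extension, HpaI cut → CE. Gain vs DMSO.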

[8] = CCTE_Harrill_HTTr_Viability_MCF7: CCTE's 6-hour Cell Viability Assessment for the High-Throughput Transcriptomics (HTTr) Platform, in MCF-7 cells cultured in DMEM + 10% fetal bovine serum, Harrill Lab (AID 2284010; active = hit-call score of the fitted dose curve at least 0.9, where 1 is the maximum; inactive = score below 0.9)
Method in brief: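 Cells were dosed with chemicals in an eight-point dilution series, imaged 6 hours later for propidium iodide uptake, and the endpoint was analyzed by bidirectional fitting against DMSO as negative control.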

[9] = CCTE_Harrill_HTTr_CellCount_MCF7: CCTE's Cell Proliferation Assessment for the High-Throughput Transcriptomics (HTTr) Platform, Harrill Lab (AID 2284012);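 also: count of Hoechst-stained nuclei per well by high-content imaging in MCF-7 cells; cells exposed to compound for six hours; intended direction is loss of nuclei count meaning fewer cells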
Method in brief: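 Chemicals in eight-point dilution series are added to MCF-7 cells for six hours, nuclei are stained with Hoechst and imaged, and per-well nuclei counts are fitted in both directions relative to DMSO controls.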

[10] = BSK_3C_uPAR: BioMAP Diversity Plus: 3C Assay for Urokinase-type plasminogen activator receptor (uPAR) Biomarker Activity (AID 2282998; active = hit-call score of the fitted dose curve at least 0.9, where 1 is the maximum; inactive = score below 0.9); settings: BioMAP 3C HUVEC, uPAR biomarker ELISA; actives raise or lower the signal
Method in brief: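 A multiplexed primary-cell system built on human umbilical vein endothelium was used, with chemical present for 24 h before reading. Cell-surface uPAR was detected by ELISA; signal change in either direction counted against DMSO.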

[11] = BSK_4H_Eotaxin3: BioMAP Diversity Plus: 4H Assay for Eotaxin 3 Biomarker Activity (AID 2283000; active = hit-call score of the fitted dose curve at least 0.9, where 1 is the maximum; inactive = score below 0.9); settings: primary human endothelial cells (HUVEC); actives raise or lower the signal
Method in brief: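 Chemicals were added to human umbilical vein endothelium cultures, and Eotaxin-3 was quantified by ELISA at 24 h. Values were derived by bidirectional fitting with DMSO serving as negative control and activity baseline.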

[12] = read-out: Monocyte Chemoattractant Protein-1 (MCP1), CCL2 (gene 6347); experiment: BSK_4H_MCP1: BioMAP Diversity Plus: 4H Assay for Monocyte Chemoattractant Protein-1 (MCP1) Biomarker Activity (AID 2283018; active = hit-call score of the fitted dose curve at least 0.9, where 1 is the maximum; inactive = score below 0.9); settings: primary human endothelial cells (HUVEC); actives raise or lower the signal
Method in brief: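 ELISA read-out of MCP-1 from human vascular endothelial primary cells taken at 24 hours after compound exposure. Activity was fitted in both directions relative to DMSO, which served as negative control.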

[13] = read-out: Monokine induced gamma interferon (MIG), CXCL9 (gene 4283); experiment: BSK_3C_MIG: BioMAP Diversity Plus: 3C Assay for Monokine induced gamma interferon (MIG) Biomarker Activity (AID 2283021; active = hit-call score of the fitted dose curve at least 0.9, where 1 is the maximum; inactive = score below 0.9;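 as to AC50: MIG protein level measured by immunoassay in the treated endothelial cultures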); settings: primary human endothelial cells (HUVEC); actives raise or lower the signal
Method in brief: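 Read-out is ELISA detection of MIG on human umbilical vein endothelial cells, taken 24 h after dosing. Gain or loss of signal was scored relative to DMSO controls using bidirectional curve fitting.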

[14] = read-out: Urokinase-type plasminogen activator receptor (uPAR), PLAUR (gene 5329); experiment: BSK_4H_uPAR: BioMAP Diversity Plus: 4H Assay for Urokinase-type plasminogen activator receptor (uPAR) Biomarker Activity (AID 2283030; active = hit-call score of the fitted dose curve at least 0.9, where 1 is the maximum; inactive = score below 0.9); settings: primary human endothelial cells (HUVEC); actives raise or lower the signal
Method in brief: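 Cell-surface uPAR ELISA signal, measured 24 h after dosing human umbilical vein endothelial cells, was analyzed with bidirectional fitting relative to DMSO. Parallel SRB staining of total protein tracked overt cytotoxicity.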

[15] = read-out: Plasminogen activator inhibitor-1 (PAI1), SERPINE1 (gene 5054); experiment: BSK_BE3C_PAI1: BioMAP Diversity Plus: BE3C Assay for Plasminogen activator inhibitor-1 (PAI1) Biomarker Activity (AID 2283037; active = hit-call score of the fitted dose curve at least 0.9, where 1 is the maximum; inactive = score below 0.9); settings: primary human bronchial epithelial cells; actives raise or lower the signal
Method in brief: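 Primary human lung bronchial epithelial cells; chemical dosing; 24 h; PAI-1 measured by ELISA; bidirectional fit referenced to DMSO as negative control.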

[16] = read-out: urokinase plasminogen activator (uPA), PLAU (gene 5328); experiment: BSK_BE3C_uPA: BioMAP Diversity Plus: BE3C Assay for urokinase plasminogen activator (uPA) Biomarker Activity (AID 2283038; active = hit-call score of the fitted dose curve at least 0.9, where 1 is the maximum; inactive = score below 0.9); settings: primary human bronchial epithelial cells; actives raise or lower the signal
Method in brief: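 Bronchial epithelial cells (human, primary); chemical 24 h; uPA by ELISA; bidirectional fit vs DMSO. SRB (0.1%, after 10% TCA fixation, 560 nm) in parallel cultures for cytotoxicity.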

[17] = read-out: Thrombomodulin, THBD (gene 7056); experiment: BSK_CASM3C_Thrombomodulin: BioMAP Diversity Plus: CASM3C Assay for Thrombomodulin Biomarker Activity (AID 2283051; active = hit-call score of the fitted dose curve at least 0.9, where 1 is the maximum; inactive = score below 0.9;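 also: thrombomodulin protein level measured by ELISA 24 h after dosing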); settings: primary human coronary artery smooth muscle cells; actives raise or lower the signal
[18] = read-out: Interleukin-8 (IL8), CXCL8 (gene 3576); experiment: BSK_LPS_IL8: BioMAP Diversity Plus: LPS Assay for Interleukin-8 (IL8) Biomarker Activity (AID 2283078; active = hit-call score of the fitted dose curve at least 0.9, where 1 is the maximum; inactive = score below 0.9); settings: primary human HUVEC with PBMC; actives raise or lower the signal
Method in brief: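 Readout is IL-8 by ELISA, taken 24 h after compounds were added to LPS-stimulated endothelial/PBMC co-cultures. Both increases and decreases relative to DMSO control were scored through bidirectional fitting.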

[19] = molecular target: Retinoic acid receptor RXR-alpha (Homo sapiens) (UniProt P19793); experiment: OT_NURR1_NURR1RXRa_1440: Odyssey Thera (OT) 24-hour HEK293T Protein Complementation Assay for Nurr1/retinoid X receptor (RXR) (AID 2283386)
Method in brief: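 Interaction of Nurr1 with RXRα brings fused reporter fragments together in human HEK293T cells, restoring a functional reporter. Fluorescence intensity is measured 24 h after chemical treatment, and values are analysed in the positive direction against DMSO.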

[20] = molecular target: Retinoic acid receptor RXR-alpha (Homo sapiens) (UniProt P19793); experiment: OT_NURR1_NURR1RXRa_0480: Odyssey Thera (OT) 8-hour HEK293T Protein Complementation Assay for Nurr1/retinoid X receptor (RXR) (AID 2283385)
Method in brief: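 8 h compound exposure, HEK293T; Nurr1/RXRα fragment complementation; fluorescence intensity; positive fitting direction vs DMSO baseline.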

Measured: AC50

Chain of Estrogen receptor beta (Homo sapiens) (Q92731 whole entry, looked up, the tested form may be a part): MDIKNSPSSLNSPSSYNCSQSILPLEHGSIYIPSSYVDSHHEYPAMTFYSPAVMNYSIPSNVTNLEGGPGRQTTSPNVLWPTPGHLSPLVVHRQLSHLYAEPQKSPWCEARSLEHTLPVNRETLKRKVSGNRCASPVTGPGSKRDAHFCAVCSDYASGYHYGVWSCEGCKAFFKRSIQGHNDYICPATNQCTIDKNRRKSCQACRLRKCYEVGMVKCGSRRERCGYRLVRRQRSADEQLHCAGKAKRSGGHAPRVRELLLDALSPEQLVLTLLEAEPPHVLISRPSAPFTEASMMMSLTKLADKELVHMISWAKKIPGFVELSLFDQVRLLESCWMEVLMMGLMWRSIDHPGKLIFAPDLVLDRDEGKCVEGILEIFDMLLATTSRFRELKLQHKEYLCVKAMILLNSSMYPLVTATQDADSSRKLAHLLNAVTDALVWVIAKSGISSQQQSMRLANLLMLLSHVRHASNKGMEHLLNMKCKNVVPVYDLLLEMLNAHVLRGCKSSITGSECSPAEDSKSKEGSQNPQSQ
Chain of Peroxisome proliferator-activated receptor gamma (Homo sapiens) (P37231 whole entry, looked up, the tested form may be a part): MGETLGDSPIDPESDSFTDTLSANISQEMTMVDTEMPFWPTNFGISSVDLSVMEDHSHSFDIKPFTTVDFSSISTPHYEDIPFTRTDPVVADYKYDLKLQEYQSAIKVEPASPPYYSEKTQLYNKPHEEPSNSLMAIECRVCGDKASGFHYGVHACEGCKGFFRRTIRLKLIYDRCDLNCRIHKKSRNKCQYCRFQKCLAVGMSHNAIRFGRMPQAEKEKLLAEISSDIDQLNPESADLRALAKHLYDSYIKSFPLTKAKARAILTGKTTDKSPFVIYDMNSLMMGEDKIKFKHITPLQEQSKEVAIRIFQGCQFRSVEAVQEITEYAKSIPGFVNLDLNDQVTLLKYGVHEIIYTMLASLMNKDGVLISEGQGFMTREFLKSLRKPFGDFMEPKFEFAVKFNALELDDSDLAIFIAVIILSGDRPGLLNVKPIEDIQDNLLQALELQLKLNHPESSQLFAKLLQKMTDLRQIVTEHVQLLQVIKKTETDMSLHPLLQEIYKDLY
Chain of Bile acid receptor (Homo sapiens) (Q96RI1 whole entry, looked up, the tested form may be a part): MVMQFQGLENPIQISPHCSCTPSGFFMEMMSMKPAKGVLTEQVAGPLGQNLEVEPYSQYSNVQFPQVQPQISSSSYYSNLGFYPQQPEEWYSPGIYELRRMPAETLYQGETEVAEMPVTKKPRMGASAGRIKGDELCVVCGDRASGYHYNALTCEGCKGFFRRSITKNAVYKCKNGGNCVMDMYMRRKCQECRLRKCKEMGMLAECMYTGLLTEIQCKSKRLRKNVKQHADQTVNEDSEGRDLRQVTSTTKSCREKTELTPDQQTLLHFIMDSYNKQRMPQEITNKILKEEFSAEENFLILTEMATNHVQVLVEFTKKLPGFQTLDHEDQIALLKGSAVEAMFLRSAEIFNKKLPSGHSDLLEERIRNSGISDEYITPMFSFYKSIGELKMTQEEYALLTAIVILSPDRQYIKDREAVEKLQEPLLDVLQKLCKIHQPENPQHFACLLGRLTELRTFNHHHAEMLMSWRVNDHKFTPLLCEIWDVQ
Chain of Retinoic acid receptor RXR-alpha (Homo sapiens) (P19793 whole entry, looked up, the tested form may be a part): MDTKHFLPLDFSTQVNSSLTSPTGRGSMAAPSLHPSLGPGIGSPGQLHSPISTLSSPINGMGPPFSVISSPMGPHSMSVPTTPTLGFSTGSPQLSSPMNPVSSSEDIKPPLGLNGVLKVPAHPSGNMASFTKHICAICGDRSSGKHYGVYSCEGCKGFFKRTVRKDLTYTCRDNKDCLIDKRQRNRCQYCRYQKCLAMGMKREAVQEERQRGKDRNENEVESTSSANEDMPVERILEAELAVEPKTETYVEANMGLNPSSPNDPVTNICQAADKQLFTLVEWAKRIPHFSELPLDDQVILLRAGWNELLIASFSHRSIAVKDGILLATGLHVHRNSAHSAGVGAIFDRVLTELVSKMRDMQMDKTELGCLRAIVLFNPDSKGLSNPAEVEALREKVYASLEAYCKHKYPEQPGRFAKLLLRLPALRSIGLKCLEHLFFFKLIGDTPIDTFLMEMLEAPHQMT
Chain of human RAR-related Orphan Receptor gamma (RORg), RORC (gene 6097) (P51449 whole entry, looked up, the tested form may be a part): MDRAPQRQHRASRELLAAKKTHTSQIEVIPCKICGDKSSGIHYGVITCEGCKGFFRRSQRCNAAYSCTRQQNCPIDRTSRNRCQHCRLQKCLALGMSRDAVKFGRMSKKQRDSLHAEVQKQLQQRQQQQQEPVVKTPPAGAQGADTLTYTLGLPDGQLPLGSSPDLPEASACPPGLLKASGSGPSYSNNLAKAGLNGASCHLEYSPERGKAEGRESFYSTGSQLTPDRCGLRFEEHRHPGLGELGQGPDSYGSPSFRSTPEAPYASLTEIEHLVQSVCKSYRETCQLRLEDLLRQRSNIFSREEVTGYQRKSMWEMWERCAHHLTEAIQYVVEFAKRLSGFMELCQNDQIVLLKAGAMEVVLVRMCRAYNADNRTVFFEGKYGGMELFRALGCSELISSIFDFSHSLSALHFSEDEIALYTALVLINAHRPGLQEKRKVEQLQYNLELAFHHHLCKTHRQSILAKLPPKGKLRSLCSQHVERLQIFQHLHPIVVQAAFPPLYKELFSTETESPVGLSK

CSc1nc(N=[N+]=[N-])nc(NC(C)C)n1
inactive: [1]

CCCCCCCCCCCCCCCC[N+](C)(C)C
inactive: [2] | [3] | [4]
active: [5] 5.58 µM | [6] 6.1 µM

CCCCCc1cc(O)cc(O)c1
inactive: [7]

C=CC(=O)OCCCCOC(=O)C=C
inactive: [1]

O=C(CCN1CC1)OCC(CO)(COC(=O)CCN1CC1)COC(=O)CCN1CC1
inactive: [7]

CCC(C)c1cc(C(C)(C)C)cc(-n2nc3ccccc3n2)c1O (centres undefined)
inactive: [7] | [2]

COC(=O)c1ccccc1S(=O)(=O)NC(=O)Nc1nc(C)cc(C)n1
inactive: [8] | [9]

C=CCN(CC=C)C(=O)C(Cl)Cl
not listed: [1] | [2] | [6] | [7] | [9] | [20]
inactive: all other assays above

CC[N+](=O)[O-]
inactive: [3] | [19] | [4] | [6]

CC1(C)C(=O)NC(=O)NC1=O
inactive: [1] | [2]

Cc1ccc(C)c2ccccc12
inactive: [3] | [20] | [4] | [5]

CC(=O)C=Cc1ccccc1
active: [20] 1.12 µM
inactive: [2] | [3] | [19] | [4] | [8] | [9]

CC(C)(C)C(O)C(Oc1ccc(-c2ccccc2)cc1)n1cncn1 (centres undefined)
inactive: [1] | [7] | [13] | [16] | [17] | [18] | [8] | [9]
active: [10] 32.2 µM | [11] 32.3 µM | [12] 31.8 µM | [14] 31.8 µM | [15] 5.39 µM

CC(C)[C@@H](C(=O)O[C@@H](C#N)c1cccc(Oc2ccccc2)c1)c1ccc(Cl)cc1
active: [5] 41.6 µM | [6] 50 µM
inactive: [3] | [4] | [5] | [6] | [9]

Nc1ccc([N+](=O)[O-])cc1N
inactive: [2]

C[C@]12CC[C@H](O)C[C@H]1CC[C@@H]1[C@@H]2C[C@@H](O)[C@]2(C)[C@@H](C3=CC(=O)OC3)CC[C@]12O
inactive: [7] | [2]

CC(C)C(=O)Cl
inactive: [7]

C=CCO
inactive: [20] | [19] | [5]

CNC(=N[N+](=O)[O-])NCC1CCOC1 (centres undefined)
inactive: [7] | [2] | [3] | [20] | [19] | [5] | [6]

CCCCOC(=O)CCC(=O)OCCCC
inactive: [2]

CC1CCCC1.[C-]#[O+].[C-]#[O+].[C-]#[O+].[Mn]
inactive: [20] | [19] | [4] | [5]

O=c1c2ccccc2c(=O)c2c1cc(Cl)c1[nH]c3c([nH]c12)c(Cl)cc1c(=O)c2ccccc2c(=O)c13
active: [11] 24.8 µM | [17] 6 µM
inactive: [1] | [7] | [10] | [2] | [12] | [13] | [14] | [15] | [16] | [18]

O=C(CCl)c1ccccc1
active: [10] 6.89 µM | [11] 4.98 µM | [2] 62 µM | [12] 5.41 µM | [13] 9.6 µM | [14] 9.98 µM | [16] 36.2 µM | [18] 7.85 µM | [19] 11.6 µM | [5] 78.5 µM | [6] 69.7 µM
inactive: [15] | [17] | [3] | [20] | [4] | [9]

C[N+](=O)[O-]
inactive: [1]

O=S(=O)(c1ccccc1)c1ccccc1
inactive: [10] | [11] | [12] | [13] | [14] | [15] | [16] | [17] | [18] | [8] | [9]

O=S(=O)(O)O
inactive: [8] | [9]

CCC(=O)c1ccc(Cl)cc1
inactive: [2] | [3] | [20] | [19] | [4] | [5]

CN(C)C(=O)C(c1ccccc1)c1ccccc1
inactive: [2] | [3] | [20] | [19] | [4] | [5] | [6] | [8] | [9]

CC(C)C#N
inactive: [4] | [5] | [6]

Nc1ccc(Cl)c(Cl)c1
active: [6] 1.14 µM
inactive: [2] | [3] | [20] | [19] | [4] | [5] | [8] | [9]

C#CC1(O)CCCCC1
inactive: [2]

N#CCNCC#N
inactive: [1] | [2]

C[C@]12CC[C@H]3[C@@H](CC[C@@]45O[C@@H]4C(O)=C(C#N)C[C@]35C)[C@@H]1CC[C@@H]2O
inactive: [8] | [9]

Cc1ccc(OP(=O)(Oc2ccc(C)cc2)Oc2ccc(C)cc2)cc1 (tested in a mixture with another compound)
active: [12] 2.31 µM | [18] 11.8 µM | [20] 15.5 µM
not listed: [1] | [2] | [3] | [5] | [6] | [7]
inactive: all other assays above

C=Cc1cccc(CCl)c1
inactive: [1] | [2]
